Compound activity (PubChem BioAssay)
Sampled rows, rich in hits. Any-hit rate of the full collection: about 7%.
S2 tox = Viability Counterscreen for Primary qHTS for Inhibitors of ATXN expression. hit rate 0.49% among 400,000. Potency, µM (top dose mostly 56.7 µM), actives largely listed as cytotoxic. S2 cells (HEK-293 line with an ATXN2-luciferase reporter) viability, CellTiter-Fluor protease fluorescence, 24 h; also: potency is read from the fitted curve at half-maximal effect; nearly all actives have a fitted effect of over 40% in size
DRD3 antagonist = qHTS of D3 Dopamine Receptor Antagonist: qHTS; D3R cells, DiscoveRx beta-arrestin luminescence, antagonist mode; stronger effect = lower value; max response, negative = inhibition, %; hit rate 2.5% among 360,000; in the data active = max response below about -50%; inconclusive = no clear call, values can overlap the other calls; also: % is scaled to controls: 0 for no effect and ±100 for the full control effect
Target sequence (P35462 whole entry, looked up): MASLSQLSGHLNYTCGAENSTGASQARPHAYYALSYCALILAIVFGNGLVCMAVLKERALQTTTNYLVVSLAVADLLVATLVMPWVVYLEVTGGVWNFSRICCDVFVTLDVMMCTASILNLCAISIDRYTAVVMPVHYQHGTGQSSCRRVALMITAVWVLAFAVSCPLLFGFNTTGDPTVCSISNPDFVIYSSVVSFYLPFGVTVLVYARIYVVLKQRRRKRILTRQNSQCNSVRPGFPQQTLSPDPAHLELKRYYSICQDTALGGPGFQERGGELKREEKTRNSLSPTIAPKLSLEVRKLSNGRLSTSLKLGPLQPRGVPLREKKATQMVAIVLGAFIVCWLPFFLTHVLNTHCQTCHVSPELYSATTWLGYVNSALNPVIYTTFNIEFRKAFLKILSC
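Cells plated overnight at 1500 cells/well, then exposed to library compounds with dopamine controls for 90 minutes at 37 degrees C. DiscoveRx reagent added for 30–60 minutes at room temperature; luminescence read, quantitative HTS format.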
D3 ag = qHTS of D3 Dopamine Receptor Agonist: qHTS; D(3) dopamine receptor (Homo sapiens), P35462; D3R DiscoveRx beta-arrestin cells, luminescence, 90 min; max activation, %; hit rate 0.58% among 410,000; in the data active = max activation above about 30%; also: 0% is about no effect
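Cells at 1500/well, incubated overnight, then treated with pinned compounds (dopamine as control) for 90 min at 37 degrees C. DiscoveRx reagent added for 30 - 60 minutes at room temperature; luminescence read.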
ATXN2 expr inh = Primary qHTS for Inhibitors of ATXN expression | HEK-293 ATXN2-luciferase reporter, luminescence, 24 h | Potency, µM (doses to about 57 µM), for the others: at the highest dose activity change, negative = inhibition, usual class: inhibitors | AID 1745845, 2022 | hit rate 0.72% among 360,000; also: potency is read from the fitted curve at half-maximal effect; % is scaled to controls: 0 for no effect and ±100 for the full control effect; nearly all actives have a fitted effect of over 55% in size
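qHTS (up to 57 uM final) was run with 24 h compound exposure of reporter cells at 37 °C. Each well was multiplexed: SteadyGlo luminescence measured ATXN2-luciferase expression after a fluorogenic Gly-Phe-AFC viability readout (25 uM final).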
a7 integrin act = qHTS for Activators of Integrin-Mediated Alleviation for Muscular Dystrophy | Potency, µM (series often up to 38.3 µM), inactives show at the highest dose activation, most hits filed as activators | hit rate 0.064% among 350,000 | alpha7betagal myoblasts, beta-gal FDG fluorescence, 48 h;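 also: potency is read from the fitted curve at half-maximal effect; 100% = response of the positive control SU9516; nearly all actives have a fitted effect of over 60% in size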
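alpha7betagal+/- myoblasts (passage 13, 250/well) treated 48 h at 37C with compounds at 1:260 dilution of DMSO stock. Lysed, then beta-galactosidase activity read as FDG fluorescence (ex 480/em 540) after 30 min, with pre-read for autofluorescence.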
IL-1B inflam inh = qHTS for Inhibitors of Inflammasome Signaling: IL-1-beta AlphaLISA Primary Screen; activity change, % at 57.5 µM; THP-1 LPS/ATP IL-1B secretion, AlphaLISA, 16 h; stronger effect = lower value; hit rate 4.7% among 360,000; in the data active = activity change below about -50%; inconclusive = mostly about -30% to -49%; also: % is scaled to controls: 0 for no effect and ±100 for the full control effect
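Secreted IL-1B measured by AlphaLISA bead assay after 16 h compound exposure of THP-1 cells; compounds (final up to 57.5 uM) added 1 h before LPS (250 ng/mL) and ATP (1.25 mM) stimulation; lower signal means less secretion.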
Active calls of the source: *; [ ] = another dose, or the depositor's remark. Unless noted, calls follow the shape of the dose curve; as a rule, active = well fitted curve in the direction sought with a large enough effect; inconclusive = small, poorly fitted or top-dose-only effect, or another doubt; inactive = no such curve, though single readings can be large; an effect the other way counts as inactive or inconclusive.

O=[N+]([O-])c1cccc2c(N3CCCC3)ccnc12 was read as S2 tox inactive, DRD3 antagonist -7.5, D3 ag 2.5, ATXN2 expr inh inconclusive, a7 integrin act -31.7% and IL-1B inflam inh -63.8*.
For CN(C)CCNC(=O)c1csc(Nc2cccc3ccccc23)n1 the results were S2 tox inactive, DRD3 antagonist 11.6, D3 ag 1.7, ATXN2 expr inh 76.6%, a7 integrin act 0.0% and IL-1B inflam inh -60.7*.
`CN(C)C(=O)c1ccc(S(=O)(=O)NCc2ccc(Cl)cc2)s1` gave S2 tox inactive, D3 ag -15.2 and ATXN2 expr inh -13.8%.
COc1ccc(/C=C/C(=O)Nc2cccc(S(=O)(=O)N3CCCC3)c2)cc1OC was read as S2 tox inactive, DRD3 antagonist 37.4, D3 ag 6.2, ATXN2 expr inh inconclusive, a7 integrin act 3.2% and IL-1B inflam inh -26.6.
For Cn1cnc([N+](=O)[O-])c1Cl the results were S2 tox inconclusive, DRD3 antagonist 18.0, D3 ag -4.2, ATXN2 expr inh 38.4%, a7 integrin act -45.0% and IL-1B inflam inh -94.8*.
For CCc1nc2c(OCc3cc(Cl)cc(Cl)c3)cccn2c1N(C)C(=O)c1ccc(C)cc1 the results were S2 tox inconclusive, DRD3 antagonist inconclusive, D3 ag -5.9, ATXN2 expr inh inconclusive and IL-1B inflam inh -57.1*.
Screening COc1ccc2[nH]c3c(c2c1)CCN1C(=O)C(CC(=O)NCCCN(C)C)C[C@H](C(=O)N(C(C)C)C(C)C)[C@@]31C (stereo partly drawn) returned S2 tox inconclusive, DRD3 antagonist 0.0, D3 ag 12.1, ATXN2 expr inh -2.2%, a7 integrin act 2.9% and IL-1B inflam inh -1.4.
For COC(=O)c1ccc(N2C(=O)Cc3cc(OC)c(OC)cc3C2c2ccc(F)cc2)cc1 (stereo not drawn) the results were S2 tox inactive, D3 ag -1.5 and ATXN2 expr inh -5.9%.
`CCO[C@H]1OC(C(=O)O)=C[C@@H](c2cn(C(C)=O)c3ccccc23)[C@@H]1CCCO` gave S2 tox inactive, DRD3 antagonist -4.7, D3 ag 7.4, ATXN2 expr inh 1.9%, a7 integrin act 13.9% and IL-1B inflam inh 20.3.
For CC[C@@H](C)[C@H](CNC)NC[C@@H](Cc1cccc2ccccc12)NCCc1cccc(C(F)(F)F)c1 the results were S2 tox 35.5µM*, DRD3 antagonist -7.4, D3 ag -10.7, ATXN2 expr inh -22.3%, a7 integrin act -47.6% and IL-1B inflam inh -24.0.
Screening CCOC(=O)N1CCN(C(=O)c2ccc(Cn3c(=S)[nH]c4ccc(Br)cc4c3=O)cc2)CC1 returned S2 tox inactive, DRD3 antagonist 27.2, D3 ag 16.6, ATXN2 expr inh inconclusive, a7 integrin act -12.3% and IL-1B inflam inh -63.3*.
`CCCCNC(=O)CCC(=O)Nc1ccc2nc(N3CCOCC3)cc(C)c2c1` gave S2 tox inactive, DRD3 antagonist -15.3, D3 ag 6.4, ATXN2 expr inh 42.5%, a7 integrin act -13.5% and IL-1B inflam inh 24.3.
For COc1ccc(OCC(O)CN2CCN(c3ccccc3)CC2)cc1 (stereo not drawn) the results were S2 tox inactive, DRD3 antagonist inconclusive, D3 ag 27.4, ATXN2 expr inh -18.0%[11.3 µM], a7 integrin act -5.3% and IL-1B inflam inh 19.5.
`O=C1CC(C(F)(F)F)=NN1` gave S2 tox inactive, DRD3 antagonist 12.2, D3 ag 32.9*, ATXN2 expr inh -13.4% and a7 integrin act 1.6%.
For CC1=C(C(=O)OCc2ccccc2)C(c2ccccc2Br)NC(=O)N1 (stereo not drawn) the results were S2 tox inactive, DRD3 antagonist 52.1, D3 ag 29.9, ATXN2 expr inh -4.2%, a7 integrin act -38.5% and IL-1B inflam inh -72.4*.
Screening Cc1cccc(-n2nnnc2S(C)(=O)=O)c1 returned S2 tox 11.2µM*, D3 ag -20.5 and ATXN2 expr inh inconclusive.
`CCCNC(=S)NCCN1CCCCC1` gave S2 tox inactive, DRD3 antagonist -62.5*, D3 ag -1.0, ATXN2 expr inh 1.0%, a7 integrin act -12.6% and IL-1B inflam inh 6.8.
Screening CC1(C)CC(N=c2cc(-c3ccccc3)oc3ccc(Cl)cc23)CC(C)(C)N1 returned S2 tox inactive, DRD3 antagonist -17.3, D3 ag -14.7, ATXN2 expr inh 0.6%[11.3 µM], a7 integrin act -59.7% and IL-1B inflam inh -101.7*.
Screening O=C(NCc1cc(Cl)cc(Cl)c1)c1ccc2sc([C@@H]3O[C@H](CO)[C@H](O)[C@H](O)[C@H]3O)nc2c1 returned S2 tox inactive, DRD3 antagonist 0.4, D3 ag -3.3, ATXN2 expr inh 13.5% and IL-1B inflam inh -23.1.
Screening COc1ccc(N2C(=O)CC(Nc3cccc(C(C)=O)c3)C2=O)cc1OC (stereo not drawn) returned S2 tox inactive, DRD3 antagonist -7.7, D3 ag -2.1, ATXN2 expr inh 12.4%, a7 integrin act -8.8% and IL-1B inflam inh 8.4.
`CC(C)Cn1cc(C(=O)NCCCN2CCC(C)CC2)c2c3ccccc3n(C)c2c1=O` gave S2 tox inactive, DRD3 antagonist -83.2*, D3 ag -42.0, ATXN2 expr inh 4.0%, a7 integrin act 6.3% and IL-1B inflam inh -7.0.
`COc1ccc(C2C3=C(CC(C)(C)CC3=O)Oc3ncn4nc(-c5ccccc5)nc4c32)cc1` (stereo not drawn) gave S2 tox inactive, DRD3 antagonist 3.3, D3 ag -6.0, ATXN2 expr inh -6.0%, a7 integrin act -6.6% and IL-1B inflam inh -7.7.
Screening Cc1cccc(N(CC(O)Cn2c3ccccc3c3ccccc32)S(=O)(=O)c2ccc(F)cc2)c1 (stereo not drawn) returned D3 ag 5.1 and ATXN2 expr inh inconclusive.
For CN(C)CCCNC(=O)C[C@H]1C[C@H](C(=O)N2CCCCC2)[C@@]2(CCc3ccccc3)c3[nH]c4cc(-c5ccco5)ccc4c3CCN2C1=O the results were S2 tox 28.2µM*, DRD3 antagonist -24.9, D3 ag -15.0, ATXN2 expr inh inconclusive, a7 integrin act -41.4% and IL-1B inflam inh -7.7.
Cc1ccc(C(=O)N/C(=C\c2ccc(C(C)C)cc2)C(=O)NCCCN2CCOCC2)cc1 was read as S2 tox inactive, DRD3 antagonist -11.9, D3 ag -9.5, ATXN2 expr inh 3.5%, a7 integrin act 16.0% and IL-1B inflam inh inconclusive.
